From PubChem BioAssay (NCI)
This is part of a sample that, as a whole, favours compounds with a hit. Of some 79,000 tested, about 15% had one in any assay. The source made the active and inactive calls. Rule as the data show it: active = growth inhibition above about 70%; inactive = the rest.

Experiments:
[1] = NCI Yeast Anticancer Drug Screen. Data for the rad50 strain (AID 155);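 also: 0% = growth of vehicle-only cultures of the same strain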; conditions: S. cerevisiae rad50 strain growth inhibition; at 50.0 µM; active compounds read high
In short: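 Yeast carrying a defined DNA repair defect were exposed to test compounds, and growth was compared with vehicle-treated controls to give percent inhibition.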

[2] = NCI Yeast Anticancer Drug Screen. Data for the mec2-1 strain (AID 157); conditions: S. cerevisiae mec2-1 strain, at 50.0 µM, active compounds read high
In short: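 Test agents were screened against the mec2-1 yeast strain, with defined DNA repair or cell cycle alteration. Growth was scored as inhibition against vehicle-only controls.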

[3] = NCI Yeast Anticancer Drug Screen. Data for the sgs1 mgt1 strain (AID 161);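 also: 0% = growth of cultures given vehicle only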; conditions: S. cerevisiae sgs1 mgt1 strain, at 50.0 µM, active compounds read high
In short: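 Mutant yeast exposed to compound; growth scored against vehicle-only wells.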

[4] = NCI Yeast Anticancer Drug Screen. Data for the cln2 rad14 strain (AID 165);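 also: 0% = growth equal to vehicle treated cultures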; conditions: S. cerevisiae cln2 rad14 strain, at 50.0 µM, active compounds read high
In short: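 Growth of compound-exposed yeast (cln2 rad14 genotype) measured and expressed as inhibition relative to vehicle.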

[5] = NCI Yeast Anticancer Drug Screen. Data for the bub3 strain (AID 167); conditions: S. cerevisiae bub3 mutant strain, at 50.0 µM, active compounds read high
In short: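 Compounds were applied to a genetically altered yeast strain carrying a cell-cycle control defect. Growth inhibition was scored against vehicle-treated controls.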

[6] = NCI Yeast Anticancer Drug Screen. Data for the mlh1 rad18 strain (AID 175); conditions: S. cerevisiae mlh1 rad18 strain growth inhibition; at 50.0 µM; active compounds read high
In short: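 In this whole-cell yeast screen, a strain with altered DNA damage repair is challenged with compound, and its growth is measured against matched vehicle-treated controls.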

Measured: growth inhibition

CC(=O)c1ccccc1NC(=O)C(=O)C(C(=O)c1ccccc1-c1ccccc1)C1OC(=O)c2ccccc21 (stereo unspecified)
inactive: [1] 25% | [2] 2.95% | [3] 8.3% | [4] -49.8% | [5] -1.35% | [6] 11.3%

O=C(O)Cc1ccc(-c2ccccc2)[nH]1
inactive: [1] 3.35% | [2] -14.7% | [3] 3.25% | [4] -25.8% | [5] -17.1% | [6] -12%

Cc1c(Cl)ccc2c1NC(=O)C2(O)CC(=O)c1ccccc1 (stereo unspecified)
inactive: [1] 10.1% | [2] -3.95% | [3] 35.9% | [4] 7.15% | [5] -18.8% | [6] 30.3%

S=c1cc(Cc2ccccc2)[nH]c(=S)[nH]1
inactive: [1] -1.2% | [2] -11.1% | [3] -6.15% | [4] -7.75% | [5] -14% | [6] 4.85%

CCCCN(CCCC)CC(O)c1cc(OC)c2cc(Cl)cc(Cl)c2n1 (stereo unspecified)
active: [1] 99.5% | [2] 99.8% | [3] 99.8% | [4] 99.3% | [5] 99.2% | [6] 99.7%

CC1c2c(ccc3ccccc23)CCC1CC1CCCc2ccc3ccccc3c21 (stereo unspecified)
inactive: [1] 45.6% | [2] -6.15% | [3] 4.7% | [4] 2.2% | [5] -1% | [6] 17.7%

O=[N+]([O-])c1ccc(N=Cc2ccc(O)cc2)cc1
inactive: [1] -17.9% | [2] -19.2% | [3] -30.2% | [4] -27.3% | [5] -4.35% | [6] -67.2%

CC(C)OC(=O)CO
inactive: [1] 29.6% | [2] 3.55% | [3] 14.2% | [4] 12.2% | [5] 10.5% | [6] 13.2%

c1ccc2cc(C3OCCCO3)ccc2c1
inactive: [1] 19.4% | [2] 10.2% | [3] -2.05% | [4] -62.9% | [5] -2.45% | [6] 4.2%

CCO/C=C(\C(=O)OC)S(=O)(=O)c1ccc(C)cc1
inactive: [1] -18.5% | [2] 3.1% | [3] 2.35% | [4] 1.7% | [5] -9.1% | [6] -19.5%

O=P(c1ccccc1)(c1ccccc1)C(O)c1ccc(F)cc1 (stereo unspecified)
inactive: [1] -11.6% | [2] -14.7% | [3] 7.4% | [4] 2.1% | [5] 1.4% | [6] -7.25%

O=C(COc1ccc(Cl)cc1)N1N=C(c2ccc(Cl)cc2)CC1(O)c1ccccc1 (stereo unspecified)
inactive: [1] -15.8% | [2] -29.8% | [3] -8.9% | [4] 0.85% | [5] -18.2% | [6] -10.6%

O=P(CCCCBr)(NCc1ccccc1)c1ccccc1 (stereo unspecified)
inactive: [1] 5.25% | [2] 7.85% | [3] 15.9% | [4] -19.9% | [5] 14.8% | [6] 13.2%

C=CCNC(=O)ON1C(=O)CCC1=O
inactive: [1] -19.8% | [2] 3.05% | [3] -35.6% | [4] -8.65% | [5] -22.9% | [6] -39.5%

N#Cc1cccc2c(S(=O)(=O)O)cccc12
inactive: [1] -12.9% | [2] 4.5% | [3] 11.6% | [4] -17.3% | [5] -2.85% | [6] -10.8%

O=c1oc2ccc(Cl)cc2n1CN1CCOCC1
inactive: [1] 1.9% | [2] -26.9% | [3] 1.95% | [4] 12.8% | [5] -34.2% | [6] 5.55%

Cc1cc(N=C2C=C(Nc3cc(C)on3)C(=O)c3ccccc32)no1
inactive: [1] -8.9% | [2] -1.25% | [3] -21.4% | [4] 1.05% | [5] -14.7% | [6] 6.05%

O=C(Oc1ccc(-c2ccccc2)cc1)c1cccc([N+](=O)[O-])c1
inactive: [1] -10.1% | [2] -4.5% | [3] 7.1% | [4] -11.4% | [5] 27.5% | [6] 0.2%

O=[N+]([O-])c1ccc(N/N=C/CCCCO)c([N+](=O)[O-])c1
inactive: [1] 13.3% | [2] -4.65% | [3] -0.6% | [4] -30.6% | [5] 9.85% | [6] -5.8%

Cc1cccc2c1NC(=O)C2=O
inactive: [1] 21.6% | [2] 8.4% | [3] -2.8% | [4] 15.7% | [5] -0.65% | [6] 13.5%

COc1ccccc1C(O)(c1ccccc1)C(O)(c1ccccc1)c1ccccc1OC (stereo unspecified)
inactive: [1] -20.1% | [2] 2.65% | [3] -20.2% | [4] 15.6% | [5] -5.65% | [6] -4.2%

CSc1ccc(NC(=O)Nc2ccc(Cl)cc2[N+](=O)[O-])cc1
inactive: [1] -4.55% | [2] 40.5% | [3] 13.6% | [4] -6.05% | [5] 17.9% | [6] 20.3%

CCCCC(CC)CSCCOC(C)OCCSCC(CC)CCCC (stereo unspecified)
inactive: [1] 34.3% | [2] 2.25% | [3] 25.6% | [4] 39.9% | [5] 6.6% | [6] 27.9%

CN(C)CCNC(=O)c1ccc(Cl)c2cc3ccccc3nc12
active: [1] 83.3% | [6] 85.8%
inactive: [2] 66.3% | [3] 58% | [4] 50.7% | [5] 15.7%

CCCCNC(=O)CC
inactive: [1] 3.1% | [2] -11.2% | [3] 3% | [4] 4.85% | [5] 14.9% | [6] -1.95%

Cc1cc2c(cc1C)-c1c(N)nc(N)nc1CC2
inactive: [1] 2.2% | [2] 9.95% | [3] -8.6% | [4] -29.2% | [5] -15% | [6] 12.7%

O=C(/C=C/c1ccccc1)CC1OC(=O)c2ccccc21 (stereo unspecified)
inactive: [1] 14.3% | [2] -15.9% | [3] 10.3% | [4] 23.1% | [5] 3.15% | [6] -20.9%

CN(Cc1ccccc1)C(=O)/C=C/c1ccccc1
inactive: [1] 9.8% | [2] 22.1% | [3] 26.4% | [4] 2.85% | [5] 27.2% | [6] 14.8%

N#CCCN(CCC#N)CCN(CCN(CCC#N)CCC#N)CCN(CCC#N)CCC#N
inactive: [1] -8.1% | [2] -0.25% | [3] -6.4% | [4] 2.1% | [5] -15.2% | [6] -10.8%

CCOC(CSc1cc(C)c2ccccc2n1)OCC
inactive: [1] 14.1% | [2] -0.05% | [3] -11.2% | [4] 3.35% | [5] 0.2% | [6] -15.2%

CN(C)CCNC(=O)c1cccc(C(=O)Nc2ccccc2)c1[N+](=O)[O-]
inactive: [1] 13.7% | [2] -12.6% | [3] -7.7% | [4] 20.4% | [5] -9.95% | [6] -41.6%

Cn1c(=O)cc(CCl)c2ccccc21
inactive: [1] 26.9% | [2] 26.6% | [3] 44% | [4] 28.4% | [5] 31.7% | [6] 52%

Cc1cc(=O)[nH]c2cc(NN)ccc12
inactive: [1] 10.2% | [2] -3.85% | [3] 4.85% | [4] -4.35% | [5] -0.45% | [6] 8.55%

COC(=O)c1cccc2c1Cc1cc(N)ccc1-2
inactive: [1] -7.9% | [2] -16.8% | [3] -19.6% | [4] -21.4% | [5] 9.7% | [6] -12.2%

COC(=O)C(N)C(C)(C)S (stereo unspecified)
inactive: [1] -9.9% | [2] -2.75% | [3] -3.65% | [4] -10% | [5] 6.85% | [6] 2.5%

[Cu+2].[Cu+2].[O-]c1ccccc1C=Nc1ccccc1[O-].[O-]c1ccccc1C=Nc1ccccc1[O-]
inactive: [1] 7.25% | [2] -0.95% | [3] -1.2% | [4] 16.9% | [5] 2.1% | [6] 1.55%

O=[N+]([O-])c1ccc(/C(CBr)=N/N2CCCCC2)cc1
inactive: [1] -19.6% | [2] -24.9% | [3] -4.6% | [4] 3.55% | [5] -9.65% | [6] -13.6%

CC(NCCNC(C)c1ccccc1)c1ccccc1 (stereo unspecified)
inactive: [1] 6.65% | [2] -22.3% | [3] -1.25% | [4] -35.1% | [5] 1.85% | [6] 8.45%

Cc1ccccc1C(O)(c1nccn1C)c1nccn1C
inactive: [1] 8.75% | [2] 5.5% | [3] 19.9% | [4] 9.55% | [5] 18.2% | [6] 37.3%

N=C(N)N1CCC(N2CCOCC2)CC1
inactive: [1] 14.7% | [2] -18.4% | [3] -12.6% | [4] -24.4% | [5] 4.75% | [6] -52.5%

C=CCN(CC=C)CNC(C)=O
inactive: [1] -9.7% | [2] -14.7% | [3] -8.4% | [4] -17% | [5] -7.55% | [6] -10.8%
